Drawing on PubChem BioAssay AID588832 (Broad Institute, 2011), this text covers inhibition for 91 molecules.

In all, about 8,000 compounds went through this assay and fewer than 10 were called active. A selection follows. A number with no mark means an inactive call. How the calls were made is not given here.

The assay relates to hedgehog, isoform A (Drosophila melanogaster). Put plainly: Hh protein inhibition, biochemical readout – plate reader, single concentration, primary screen (AID 588832).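 Further: 0% = neutral control wells and 100% = positive control wells.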 The settings on record: Biochemical plate reader assay, at 30.3 µM, active compounds read high.
Broadly, the inhibition is the relative decrease from the control value, in per cent. On to `Cc1c(S(=O)(=O)Nc2cccc(Cl)c2)c(=O)n(C)c(=O)n1C`, for which the inhibition was 0.909%. For `Cc1cc(Cl)cc2sc(NC(=O)c3ccco3)nc12`, the inhibition is 3.57%.

With `Cc1cccc(-n2c(CNC(=O)c3ccccc3)nnc2SCC(=O)Nc2nccs2)c1`, the inhibition was 12.5%. As to `C=C1CCCC2OC(CC3=CC4/C(C)=C/CC(C)CC(/C=C(\C)C(O)C5CC(O)C(O)C(CCC(O)/C=C/C(C)=C/CCC6=NCCC(C3)C64C)O5)OC(=O)CC3OC(C(O)C1)C(O)C3O)CC(O)C2O` (stereo unspecified), the inhibition was 5.17%. The figure for `Cc1ccc(-c2nc3cccnc3s2)cc1NS(=O)(=O)c1ccc2c(c1)CCCC2` is 6.78%; for `C/C=C(/C)C(=O)OC1c2c(ccc3ccc(=O)oc23)OC(C)(C)C1OC(=O)/C(C)=C\C` (stereo unspecified) it is 5.23%; for `Cc1cnc(NC(=O)CSc2nnc(COc3c(C)cccc3C)o2)s1` it is 10%. As to `Cc1ccc2c(c1)N(C(=O)CCC(=O)NCCCN1CCN(C)CC1)CCO2`, the inhibition was 5.23%. The figure for `Cc1ccc2c(c1)N(CC(=O)NC1CCCC1)C(=O)c1cccnc1O2` is 16.7%; for `O=C(NCCCN1CCOCC1)c1ccccc1N1C(=O)[C@@H]2Cc3c([nH]c4ccccc34)C(c3cccc(Cl)c3)N2C1=O` (stereo partly specified) it is 0%. Under `COC(=O)c1ccccc1NC(=O)C1CCCN(c2nnc(-n3cccc3)s2)C1` (stereo unspecified) stands 0.909%; under `CC1C(=O)Nc2ccc(S(=O)(=O)N3CCN(c4cccc(Cl)c4)CC3)cc2NC1=O` (stereo unspecified), 7.02%. The figure for `CCCCOC(=O)c1cc(=O)[nH]c(=O)[nH]1` is 5.12%; for `COC(=O)CN1C(=O)COc2ccc(Cl)cc21` it is 16.7%; for `COc1ccccc1NC(=O)NCCCN1CCN(c2cccc(Cl)c2)CC1` it is -5.49%. In the case of `C[C@H](NC(=O)[C@H]1N2C(=O)c3ccccc3C2SC1(C)C)C(=O)N1CCC[C@H]1CO` (stereo partly specified), the inhibition is 1.72%. Turning to `Cc1cc2c(cc(C(=O)N3CCC(C(=O)N4CCCC4)CC3)n2Cc2c(F)cccc2Cl)o1`, the inhibition was 6.84%. For `COC(=O)C1(Cc2ccc(O)c(CC3OC3(C)C)c2)OC(=O)C(O)=C1c1ccc(O)cc1` (stereo unspecified), the inhibition was 6.79%.

`CC(=O)Nc1cccc(NS(=O)(=O)c2cn(C)c(=O)n(C)c2=O)c1`: the inhibition was 3.85%. Under `C/C=C/c1cc(OC)c2c(c1)[C@H](C)[C@@H](c1ccc(O)c(OC)c1)O2` stands 0%; under `Cc1cccc(C(=O)N2CCN(Cc3ccc4c(c3)OCO4)CC2)c1`, 5.77%; under `Cc1ccc(C)c(NC(=O)CSc2nc3ccccc3nc2N2CCOCC2)c1`, 9.55%. On to `COc1ccc(Cl)cc1N1C(=O)C2CCCN2C1c1ccc(F)c(F)c1` (stereo unspecified), for which the inhibition is 14.9%. Regarding `CCOc1ccc(C2C(C(=O)Nc3ccc(F)cc3)=C(C)Nc3nc(CCCO)nn32)cc1` (stereo unspecified), the inhibition was 10%. Under `Cc1cc(NC(=O)c2noc3c2CCc2ccccc2-3)n(-c2ccccc2)n1` stands 3.64%; under `COC(=O)C1=C(C)n2cnnc2NC1c1ccc(Cl)cc1` (stereo unspecified), 15%; under `Cc1cc2cc(CNC(=O)c3ccc(S(=O)(=O)N4CCCCC4)cc3)ccc2[nH]1`, 5.36%. Consider `COc1ccc(NC(=O)c2cc(CC(C)C)on2)cc1OC`, for which the inhibition is 8.45%. As for `Cn1cccc1Cc1nnc(SCC(=O)Nc2ccc(F)cc2)n1CCc1ccccc1`, the inhibition is 17.4%. `COc1cccc(CNC(=O)COc2cc3c(c4oc(=O)cc(C)c24)CCC(C)(C)O3)c1`: the inhibition is -8.44%. Under `CCOC(=O)c1c(C)c(-c2ccccc2)n(CC(=O)N2CCCC2)c1C` stands 0.909%. Consider `Cc1ccc(Cl)cc1N1CCN(C(=O)COc2ccc(S(=O)(=O)NC(C)C)cc2)CC1`, for which the inhibition is 7.28%. Under `CCCc1cc(=O)oc2cc(OC(C)C(=O)NCC3CCC(C(=O)O)CC3)c(Cl)cc12` (stereo unspecified) stands 7.18%; under `O=C1C=CC2=C3c4cc(O)c(O)cc4CC3(O)COC2=C1O` (stereo unspecified), 70.4% (active). For `O=C1C=C(O)c2c(O)cc(O)c(O)c2C1=O`, the inhibition was 93.1% (active). Under `CCOC(=O)N1CCC(N2Cc3cccc(C(=O)N4CCN(C5CCCCC5)CC4)c3C2=O)CC1` stands 5.77%; under `CCOC(=O)c1ccc(NC(=O)COc2cc(=O)n(CC)c3ccccc23)cc1`, 4.17%. Consider `CC1Cc2nc(SCC(=O)N3CCCc4ccccc43)n(C)c(=O)c2S1` (stereo unspecified), for which the inhibition is 0%. Turning to `COc1ccc(CNC(=O)COc2cc3c(c4oc(=O)cc(C)c24)CCC(C)(C)O3)cc1OC`, the inhibition is 5.12%. The figure for `COc1ccc2c(c1OC)C(=O)N1C2SC[C@H]1C(=O)NC1CCCCC1` (stereo partly specified) is 4.89%. Regarding `CC(=O)Oc1cc(O)c2c(=O)c(OC(C)=O)c(-c3ccc(OC(C)=O)c(OC(C)=O)c3)oc2c1`, the inhibition is 19.3%.

Consider `Cc1ccc(C)c(N2CCN(C(=O)c3ccc4c(=O)n5c(nc4c3)CCCCC5)CC2)c1`, for which the inhibition is -12.9%. For the molecule `Cc1ccc(S(=O)(=O)NCc2ccc3c(c2)cc(C)n3C)cc1`, the inhibition is 11.8%. Under `Cc1oc(-c2ccc(Cl)cc2)nc1CS(=O)CC(=O)NCc1cccs1` (stereo unspecified) stands 5.23%; under `Cc1ccc(Cl)cc1N1CCN(C(=O)C2CCN(c3nnc(-n4cccc4)s3)CC2)CC1`, 15.4%.

`CCC(NS(=O)(=O)c1ccc(C)cc1)C(=O)N1CCN(c2ccccn2)CC1` (stereo unspecified): the inhibition was 20.8%.

For `COc1ccc(C(=O)NCc2ccc3c(c2)cc(C)n3C)cc1`, the inhibition is 5.23%. The figure for `COc1ccc(-c2cc(=O)oc3c(C)c(OC(C)C(=O)NCc4ccccn4)ccc23)cc1` (stereo unspecified) is 4.89%; for `COc1ccc(-c2nc(CS(=O)CC(=O)NCCC3=CCCCC3)c(C)o2)cc1` (stereo unspecified) it is 7.69%; for `COc1ccc(-c2cn3c(C)c(C(=O)Nc4ccncc4)sc3n2)cc1` it is 9.74%. Under `O=C(Nc1ccc(F)cc1F)C1CCN(c2ncnc3c2sc2cccc(F)c23)CC1` stands 7.02%. Turning to `C=CC[C@]12C[C@@H](OC)C(=O)C=C1O[C@@H](c1ccc(OC)c(OC)c1)[C@H]2C`, the inhibition was 8.62%. The figure for `CC(C)(O)CCCC(C)(O)c1ccc(C(=O)O)cc1O` (stereo unspecified) is 6.9%. The figure for `O=C(Cn1cnc2c(nnn2Cc2ccccc2)c1=O)NCc1ccco1` is 2.73%; for `COc1ccc(S(=O)(=O)Cc2ccc(C(=O)NC3CCCC3)o2)cc1` it is 8.33%; for `CCOC(=O)N1CCN(c2cc(=O)n(-c3ccc(Br)cc3)c(=O)[nH]2)CC1` it is 6.78%. The figure for `CC(=O)O[C@H]1C(=O)[C@@]2(C)C([C@H](OC(=O)c3ccccc3)[C@]3(O)C[C@H](OC(=O)[C@H](O)[C@@H](NC(=O)c4ccccc4)c4ccccc4)C(C)=C1C3(C)C)[C@]1(OC(C)=O)CO[C@@H]1C[C@H]2O` (stereo partly specified) is 5.12%; for `O=C(Nc1ccccc1Cl)c1ccc2c(c1)N(Cc1ccc(F)cc1)C(=O)CS2=O` (stereo unspecified) it is 15%; for `COc1cccc(-c2nc(C(=O)NCC3CCCO3)cc3c2[nH]c2ccccc23)c1` (stereo unspecified) it is 0.0615%. Turning to `NC(=O)c1c(NC(=O)c2c(F)cccc2F)sc2c1CCN(Cc1ccccc1)C2`, the inhibition is 0%. Under `CC(=O)Oc1cc2cccc(OC(C)=O)c(=O)c2c(OC(C)=O)c1OC(C)=O` stands 57.6% (active); under `O=C(COC(=O)C1CC(=O)N(C2CCCCC2)C1)c1ccc(F)cc1` (stereo unspecified), 15%; under `Cn1cccc1Cc1nnc(SCC(=O)Nc2ccccc2F)n1-c1ccc(F)cc1`, 8.33%. The figure for `Cn1c(=O)c2c(SC3CCCC3)nc(C3CC3)nc2n(C)c1=O` is 9.74%.

In the case of `Cc1cc2ccccc2n1CCNC(=O)C(C)C`, the inhibition was 5.17%. Regarding `CCOc1ccc(NC(c2ccccn2)c2oc(CO)cc(=O)c2O)cc1` (stereo unspecified), the inhibition is 1.85%. For `O=C(NCc1ccco1)C(=O)NCC1OCCN1S(=O)(=O)c1ccccc1` (stereo unspecified), the inhibition was 7.69%. Under `NC(=O)c1cccc2c1C(=O)N(C1CCCCC1)C2` stands 6.78%; under `CCCNC(=O)CS(=O)(=O)Cc1nc(-c2ccccc2C)oc1C`, 24.1%; under `CC1Cc2ccccc2N1C(=O)c1cnc2sccn2c1=O` (stereo unspecified), -0.943%.

Consider `COc1cc(OC)cc(C(=O)OCn2nnc3ccccc3c2=O)c1`, for which the inhibition is 0%. Under `Cc1cc(Nc2ccc(C(C)C)cc2)n2ncnc2n1` stands 6.72%; under `Cc1cc(NS(=O)(=O)c2ccc(NC(=O)c3cnc4scc(C)n4c3=O)cc2)nc(C)n1`, 6.2%.

Take `CCCc1cc(C(=O)NCC(C)C)no1`: the inhibition was 5.23%. For `COc1cc(-c2cc(=O)c3c(O)c(OC)c(OC)c(OC)c3o2)cc(OC)c1OC`, the inhibition is 3.45%.

For `Cc1noc(C)c1S(=O)(=O)N1CCN(C(c2ccccc2)c2ccc(Cl)cc2)CC1` (stereo unspecified), the inhibition was 8.33%. Under `CC(C)[C@H](NC(=O)[C@@H]1Cc2c([nH]c3ccccc23)C2c3ccccc3C(=O)N21)C(=O)N1CCC[C@H]1C(=O)O` (stereo partly specified) stands 5.17%; under `O=C(O)C(c1ccccc1)c1ccccc1`, 8.45%; under `COc1ccc(-n2c(Cc3cccn3C)nnc2SCC(=O)Nc2ccccc2OC)cc1`, 5%. Take `O=c1cc(-c2ccc(O)cc2)oc2c(-c3c(O)cc(O)c4c(=O)cc(-c5ccc(O)cc5)oc34)c(O)cc(O)c12`: the inhibition is 3.51%.

With `O=c1cc(-c2ccc(O)cc2)oc2c(O)c(O)c(O)c(O)c12`, the inhibition was 89.5% (active). In the case of `c1ccc(Nc2nc3ccccc3n3nnnc23)cc1`, the inhibition is 1.79%. In the case of `Cc1cc2ccccc2n1CCNC(=O)C(C)(C)C`, the inhibition was 57.3% (active). Turning to `COc1cc2cccc(OC)c(=O)c2c(OC)c1OC`, the inhibition was -1.79%. Turning to `CCn1c(C(=O)N2CCC(C(=O)NCc3ccc4c(c3)OCO4)CC2)cc2sccc21`, the inhibition was 8.81%. On to `O=C(CCC(=O)N1CCOc2ccccc21)N1CCOCC1`, for which the inhibition is 9.62%. `Cc1cccc(NC(=O)CSc2nc3ccccc3nc2N2CC(C)OC(C)C2)c1` (stereo unspecified): the inhibition was 3.85%. The figure for `COc1ccc(-c2nc(C(=O)NCCCN3CCOCC3)cc3c2[nH]c2ccccc23)cc1OC` is 1.72%; for `CC(=O)NCCn1c(C)cc2ccccc21` it is 0%; for `O=C1C=C(O)c2cccc(O)c2C1=O` it is 9.84%. The figure for `CCN1C(=O)c2ccccc2S(=O)c2ccc(C(=O)NCCCN3CCCC3=O)cc21` (stereo unspecified) is -4.3%.
